Measured values as given in PubChem BioAssay (EPA / NIEHS).
Where “and” joins values, the source holds several entries; their conditions need not be identical. Equal values may be shown once. Calls of active or inactive are those of the source. The calls were made as follows: active = hit-call score of the fitted dose curve at least 0.9, where 1 is the maximum; inactive = score below 0.9.

What follows are compounds tested on Monokine induced gamma interferon (MIG), CXCL9 (gene 4283) (assay: BSK_BE3C_MIG: BioMAP Diversity Plus: BE3C Assay for Monokine induced gamma interferon (MIG) Biomarker Activity (AID 2283035)). Conditions: primary human bronchial epithelial cells; actives raise or lower the signal.
Description: BSK_BE3C is a cell-based, multiplexed-readout assay that uses bronchial epithelial cell, a human lung primary cell, with measurements taken at 24 hours after chemical dosing in a 96-well plate.BSK_BE3C_MIG is an assay component measured in the BSK_BE3C assay. It measures MIG antibody related to regulation of gene expression using ELISA technology.Data from the assay component BSK_BE3C_MIG was analyzed into 1 assay endpoint. This assay endpoint, BSK_BE3C_MIG, was analyzed with bidirectional fitting relative to DMSO as the negative control and baseline of activity. Using a type of binding reporter, gain or loss-of-signal activity can be used to understand changes in the signaling as they relate to the gene CXCL9. Furthermore, this assay endpoint can be referred to as a primary readout, because this assay has produced multiple assay endpoints where this one serves a signaling function. To generalize the intended target to other relatable targets, this assay endpoint is annotated to the cytokine intended target family, where the subfamily is chemotactic factor.
The levels of cell surface (or secreted, indicated by the prefix "s") biomarker endpoints were measured by ELISA. Overt cytotoxicity to cells in confluent adherent cultures (all systems other than the BT system) was assessed by measuring total protein levels using sulforhodamine B (SRB) staining in parallel cultures at the time of biomarker measurements, indicated as SRB endpoints. For proliferation assays for adherent cell types, individual cell types are cultured at sub-confluence and relative cell numbers quantified by SRB staining at time points optimized for each system (48 h: 3C and CASM3C systems; 72 h: BT and HDF3CGF systems; 96 h: SAg system). SRB was performed by staining cells with 0.1% SRB after fixation with 10% TCA and reading wells at 560 nm.Viability and proliferation of PBMC (T cells) was quantified by Alamar Blue reduction for the SAg and BT systems. For PBMC viability (referred to as PBMC Cytotoxicity within the assay endpoint names), cells were plated (75,000/well in a 96-well plate) and then chemical samples added for 1 h before addition of activators, SEB and TSST-1 (20 ng/mL final concentration each). Cells were incubated for 90 h. Then, Alamar Blue (20 uL/well) (Invitrogen, Cat DAL1100) was added for 6 h, and the plates were read with a fluorescence microplate reader at 546/580 nm (excitation/emission). For PBMC proliferation, cells were plated and activated as above but incubated for only 16 h prior to addition of Alamar Blue. Plates were read after 6 h.
`N[C@@H](Cc1cc(I)c(Oc2ccc(O)c(I)c2)c(I)c1)C(=O)O` was tested, and the outcome was “inactive”. With `CCCN(CCC)C(=O)SCC` the outcome was “inactive”. In the case of `CSC(=O)c1cccc2nnsc12`, the outcome is reported as “inactive”. With `COC(=O)c1ccccc1S(=O)(=O)NC(=O)Nc1nc(OC(F)F)cc(OC(F)F)n1` the outcome was “inactive”. In the case of `CC(C)CCCCCCc1ccc(O)cc1`, the AC50 is reported as 33.4 µM (active). `CCCCCCC(C)OC(=O)COc1nc(F)c(Cl)c(N)c1Cl` (stereo not given) was tested, and the outcome was “inactive”. In the case of `COC(=O)c1ccc(I)cc1S(=O)(=O)NC(=O)Nc1nc(C)nc(OC)n1`, the outcome is reported as “inactive”. In the case of `C=CCOC(Cn1ccnc1)c1ccc(Cl)cc1Cl` (stereo not given), the outcome is reported as “inactive”. `N#CSCSc1nc2ccccc2s1` was tested, and the AC50 was 9.86 µM (active) and 12.2 µM (active). With `O=C(Nc1ccc([N+](=O)[O-])cc1Cl)c1cc(Cl)ccc1O` the AC50 was 0.148 µM (active). `CCC(C)OC(=O)N1CCCCC1CCO` (stereo not given) was tested, and the outcome was “inactive”. With `Oc1ccc(C(c2ccc(O)cc2)C(Cl)(Cl)Cl)cc1` the AC50 was 34.7 µM (active). With `CCOC(=O)C(C)Oc1ccc(Oc2nc3ccc(Cl)cc3o2)cc1` (stereo not given) the outcome was “inactive”. In the case of `c1ccc(Nc2ccccc2)cc1`, the outcome is reported as “inactive”. `C[C@]12C[C@H](O)[C@H]3[C@@H](CCC4=CC(=O)CC[C@@]43C)[C@@H]1CC[C@@H]2C(=O)CO` was tested, and the outcome was “inactive”. `c1ccc2[nH]c(-c3cscn3)nc2c1` was tested, and the outcome was “inactive”. For `COC(=O)c1ccc(CNS(C)(=O)=O)cc1S(=O)(=O)NC(=O)Nc1nc(OC)cc(OC)n1`, the outcome was “inactive”. `CCOC(=O)C(C)Oc1ccc(Oc2cnc3cc(Cl)ccc3n2)cc1` (stereo not given) was tested, and the outcome was “inactive”. `CCOC(=O)[C@H](C)Oc1ccc(Oc2nc3ccc(Cl)cc3o2)cc1` was tested, and the outcome was “inactive”. With `CCOC(=O)COc1cc(-n2ncc(C(F)(F)F)c(C)c2=O)c(F)cc1Cl` the outcome was “inactive”. For `CC1(C)C(C=C(Cl)Cl)C1C(=O)OCc1cccc(Oc2ccccc2)c1` (stereo not given), the outcome was “inactive”. In the case of `CCCCC(CC)COC(=O)c1ccccc1C(=O)O` (stereo not given), the outcome is reported as “inactive”. In the case of `CC(C)(C)[C@@H](O)[C@@H](Cc1ccc(Cl)cc1)n1cncn1`, the outcome is reported as “inactive”. With `CC(C)(c1ccc(O)cc1)c1ccc(O)cc1` the outcome was “inactive”. In the case of `CCN(CC)C(=O)c1cccc(C)c1`, the outcome is reported as “inactive”. For `CCOC(=O)c1ccc(O)cc1`, the outcome was “inactive”. In the case of `S=C(S)NCCNC(=S)S.[Mn+2].[S-]C([S-])=NCCN=C([S-])[S-].[Zn+2]`, the outcome is reported as “inactive”. In the case of `CCN(Cc1c(F)cccc1Cl)c1c([N+](=O)[O-])cc(C(F)(F)F)cc1[N+](=O)[O-]`, the outcome is reported as “inactive”. With `C#C[C@]1(O)CC[C@H]2[C@@H]3CCC4=CC(=O)CC[C@@H]4[C@H]3CC[C@@]21CC` the outcome was “inactive”. `CC(=O)[C@H]1CC[C@H]2[C@@H]3CCC4=CC(=O)CC[C@]4(C)[C@H]3CC[C@]12C` was tested, and the outcome was “inactive”. In the case of `COC(=O)c1cccc(C)c1S(=O)(=O)NC(=O)Nc1nc(OCC(F)(F)F)nc(N(C)C)n1`, the outcome is reported as “inactive”. For `S=C([S-])NCCNC(=S)[S-].[Mn+2]`, the outcome was “inactive”. With `CCCCOCCOCCOCc1cc2c(cc1CCC)OCO2` the outcome was “inactive”. In the case of `C#CCOC(=O)[C@@H](C)Oc1ccc(Oc2ncc(Cl)cc2F)cc1`, the outcome is reported as “inactive”. For `COC(=O)c1c(Cl)nn(C)c1S(=O)(=O)NC(=O)Nc1nc(OC)cc(OC)n1`, the outcome was “inactive”. With `OB(O)O` the outcome was “inactive”. `COC(=O)c1ccccc1C(=O)O` was tested, and the outcome was “inactive”. With `CCCCC(CC)CN1C(=O)C2C3C=CC(C3)C2C1=O` (stereo not given) the outcome was “inactive”. In the case of `CCOC(=O)NCCOc1ccc(Oc2ccccc2)cc1`, the outcome is reported as “inactive”. With `COC(=O)CSc1cc(N=c2sc(=O)n3n2CCCC3)c(F)cc1Cl` the outcome was “inactive”.
